Legend:
Assay in all cases: DAPPL (digital affinity profiling via proximity ligation, sequencing); 10 mM Tris-HCl pH 7.5, 50 mM NaCl, 1 mM DTT, 4% glycerol, room temperature, 30 min; GST-TFs on glutathione beads, 16-mer random dsDNA library, 0.1% formaldehyde crosslink after washing; high values mean tight binding
FLI1 = target: T1, FLI1 (Homo sapiens, UniProt Q01543 1-452); conditions: protein: recombinant; tags: N-terminal GST; dsDNA, one strand shown
T1 sequence: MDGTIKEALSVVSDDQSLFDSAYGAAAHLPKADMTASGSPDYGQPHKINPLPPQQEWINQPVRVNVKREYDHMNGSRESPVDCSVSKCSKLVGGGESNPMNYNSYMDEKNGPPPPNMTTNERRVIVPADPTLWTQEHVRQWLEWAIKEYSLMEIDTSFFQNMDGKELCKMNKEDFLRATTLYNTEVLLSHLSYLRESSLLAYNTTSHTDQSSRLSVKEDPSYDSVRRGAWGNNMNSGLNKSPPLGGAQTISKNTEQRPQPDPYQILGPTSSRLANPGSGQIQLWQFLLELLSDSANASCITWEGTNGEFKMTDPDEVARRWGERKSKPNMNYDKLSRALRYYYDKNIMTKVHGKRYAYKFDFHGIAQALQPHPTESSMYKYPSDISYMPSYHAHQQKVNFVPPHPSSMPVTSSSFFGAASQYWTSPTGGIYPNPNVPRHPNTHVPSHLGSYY
Method in brief: (§1)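 Human transcription factors fused to GST were expressed in yeast, captured on glutathione beads, given DNA barcodes and pooled with a GST-only negative control. Pools were incubated with 200 nmole of a 16-mer random double-stranded DNA library in Tris/NaCl/DTT/glycerol buffer at room temperature for 30 min. They were then washed, crosslinked with 0.1% formaldehyde, proximity-ligated (BsaI/T4 ligase, 1 h, 37 °C), PCR-amplified and sequenced on an Illumina NextSeq500. Binding signal is each 6-mer's read frequency for a factor divided by its frequency for the GST control.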

ELK1 = target: T2, ELK1 (Homo sapiens, UniProt P19419 1-428); conditions: protein: recombinant; tags: N-terminal GST; dsDNA, one strand shown
T2 sequence: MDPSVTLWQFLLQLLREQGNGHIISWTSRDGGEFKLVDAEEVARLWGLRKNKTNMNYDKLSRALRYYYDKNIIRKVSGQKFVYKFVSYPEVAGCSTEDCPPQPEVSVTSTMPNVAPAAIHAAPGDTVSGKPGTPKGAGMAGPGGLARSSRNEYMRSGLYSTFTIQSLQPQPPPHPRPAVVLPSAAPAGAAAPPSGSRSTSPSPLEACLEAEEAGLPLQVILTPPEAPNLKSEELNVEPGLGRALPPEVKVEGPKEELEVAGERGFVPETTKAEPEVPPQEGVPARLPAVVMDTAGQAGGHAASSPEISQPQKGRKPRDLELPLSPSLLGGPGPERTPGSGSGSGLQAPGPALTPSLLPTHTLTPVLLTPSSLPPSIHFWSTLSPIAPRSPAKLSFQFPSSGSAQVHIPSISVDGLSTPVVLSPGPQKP
Method in brief: as §1

GABPA = target: T3, GABPA (Homo sapiens, UniProt Q06546 1-454); conditions: protein: recombinant; tags: N-terminal GST; dsDNA, one strand shown
T3 sequence: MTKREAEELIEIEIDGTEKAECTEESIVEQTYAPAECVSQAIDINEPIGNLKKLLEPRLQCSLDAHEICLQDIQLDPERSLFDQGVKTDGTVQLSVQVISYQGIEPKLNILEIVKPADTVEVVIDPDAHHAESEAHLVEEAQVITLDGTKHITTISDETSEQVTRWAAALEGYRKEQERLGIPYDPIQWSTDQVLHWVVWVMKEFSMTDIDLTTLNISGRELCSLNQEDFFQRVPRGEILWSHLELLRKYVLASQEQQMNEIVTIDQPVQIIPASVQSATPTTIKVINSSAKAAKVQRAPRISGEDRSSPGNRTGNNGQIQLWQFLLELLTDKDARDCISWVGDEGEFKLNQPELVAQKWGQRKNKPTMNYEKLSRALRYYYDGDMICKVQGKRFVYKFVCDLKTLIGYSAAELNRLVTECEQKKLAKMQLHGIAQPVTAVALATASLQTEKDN
Method in brief: as §1

ERG = target: T4, ERG (Homo sapiens, UniProt P11308 1-479); conditions: protein: recombinant; tags: N-terminal GST; dsDNA, one strand shown
T4 sequence: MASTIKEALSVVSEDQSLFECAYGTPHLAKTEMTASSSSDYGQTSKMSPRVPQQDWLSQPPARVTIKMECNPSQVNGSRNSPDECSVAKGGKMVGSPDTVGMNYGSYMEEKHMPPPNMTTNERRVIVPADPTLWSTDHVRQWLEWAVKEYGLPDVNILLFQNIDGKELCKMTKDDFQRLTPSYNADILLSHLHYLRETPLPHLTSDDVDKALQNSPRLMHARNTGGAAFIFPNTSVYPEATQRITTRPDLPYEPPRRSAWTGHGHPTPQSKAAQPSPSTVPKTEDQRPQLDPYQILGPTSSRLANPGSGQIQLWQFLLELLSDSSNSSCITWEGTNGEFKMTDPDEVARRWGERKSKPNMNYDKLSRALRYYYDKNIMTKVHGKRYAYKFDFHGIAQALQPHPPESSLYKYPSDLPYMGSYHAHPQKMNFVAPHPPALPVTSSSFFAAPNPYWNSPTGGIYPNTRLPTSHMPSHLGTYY
Method in brief: as §1

ELF1 = ELF1 (Homo sapiens, UniProt P32519 1-619); conditions: protein: recombinant; tags: N-terminal GST; dsDNA, one strand shown
Chain of ELF1 (P32519 whole entry): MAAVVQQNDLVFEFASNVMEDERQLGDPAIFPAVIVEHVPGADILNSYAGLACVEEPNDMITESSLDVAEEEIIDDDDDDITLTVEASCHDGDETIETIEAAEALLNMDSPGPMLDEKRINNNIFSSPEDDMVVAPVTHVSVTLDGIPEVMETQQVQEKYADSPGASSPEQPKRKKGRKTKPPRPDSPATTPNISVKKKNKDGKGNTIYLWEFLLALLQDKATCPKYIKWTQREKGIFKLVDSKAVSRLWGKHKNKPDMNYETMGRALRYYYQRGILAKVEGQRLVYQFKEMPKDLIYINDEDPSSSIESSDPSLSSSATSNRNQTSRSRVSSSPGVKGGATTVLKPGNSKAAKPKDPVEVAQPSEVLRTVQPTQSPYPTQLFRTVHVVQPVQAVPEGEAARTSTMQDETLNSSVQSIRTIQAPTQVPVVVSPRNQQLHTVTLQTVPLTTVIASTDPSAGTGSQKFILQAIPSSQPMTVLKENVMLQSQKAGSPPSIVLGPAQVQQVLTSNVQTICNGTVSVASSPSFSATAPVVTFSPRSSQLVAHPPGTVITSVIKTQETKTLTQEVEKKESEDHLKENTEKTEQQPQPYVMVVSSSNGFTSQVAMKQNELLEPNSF
Method in brief: as §1

EHF = target: T5, EHF (Homo sapiens, UniProt Q9NZC4 1-300); conditions: protein: recombinant; tags: N-terminal GST; dsDNA, one strand shown
T5 sequence: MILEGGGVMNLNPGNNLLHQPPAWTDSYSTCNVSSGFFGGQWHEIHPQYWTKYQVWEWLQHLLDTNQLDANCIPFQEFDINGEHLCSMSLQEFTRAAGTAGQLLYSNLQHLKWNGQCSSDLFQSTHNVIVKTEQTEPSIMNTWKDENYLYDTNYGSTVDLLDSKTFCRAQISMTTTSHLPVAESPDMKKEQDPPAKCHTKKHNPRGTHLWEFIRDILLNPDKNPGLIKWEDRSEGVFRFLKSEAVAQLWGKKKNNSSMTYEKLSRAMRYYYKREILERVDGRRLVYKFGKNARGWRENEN
Method in brief: as §1

SPI1 = SPI1 (Homo sapiens, UniProt P17947 1-270); conditions: protein: recombinant; tags: N-terminal GST; dsDNA, one strand shown
Method in brief: as §1

SPIB = SPIB (Homo sapiens, UniProt Q01892 1-262); conditions: protein: recombinant; tags: N-terminal GST; dsDNA, one strand shown
Chain of SPIB (Q01892 whole entry): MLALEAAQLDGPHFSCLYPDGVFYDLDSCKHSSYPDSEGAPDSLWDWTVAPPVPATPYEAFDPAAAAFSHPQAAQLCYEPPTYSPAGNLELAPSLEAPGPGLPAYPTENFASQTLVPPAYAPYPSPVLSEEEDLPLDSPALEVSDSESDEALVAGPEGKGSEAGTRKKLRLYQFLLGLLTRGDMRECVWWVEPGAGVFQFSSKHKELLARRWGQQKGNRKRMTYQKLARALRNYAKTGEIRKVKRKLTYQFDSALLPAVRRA
Method in brief: as §1

ELK3 = target: T6, ELK3 (Homo sapiens, UniProt P41970 1-407); conditions: protein: recombinant; tags: N-terminal GST; dsDNA, one strand shown
T6 sequence: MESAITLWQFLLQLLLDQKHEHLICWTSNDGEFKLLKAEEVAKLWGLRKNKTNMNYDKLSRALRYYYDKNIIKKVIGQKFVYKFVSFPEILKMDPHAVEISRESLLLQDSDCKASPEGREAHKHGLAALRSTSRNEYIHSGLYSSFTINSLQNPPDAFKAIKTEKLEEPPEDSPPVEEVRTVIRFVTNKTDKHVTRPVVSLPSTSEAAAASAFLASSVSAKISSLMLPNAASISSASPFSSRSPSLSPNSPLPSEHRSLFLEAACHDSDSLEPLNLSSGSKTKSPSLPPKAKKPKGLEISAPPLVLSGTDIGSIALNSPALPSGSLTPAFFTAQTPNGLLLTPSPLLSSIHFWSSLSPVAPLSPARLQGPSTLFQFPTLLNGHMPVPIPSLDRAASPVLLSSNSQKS
Method in brief: as §1

FEV = target: T7, FEV (Homo sapiens, UniProt Q99581 1-238); conditions: protein: recombinant; tags: N-terminal GST; dsDNA, one strand shown
T7 sequence: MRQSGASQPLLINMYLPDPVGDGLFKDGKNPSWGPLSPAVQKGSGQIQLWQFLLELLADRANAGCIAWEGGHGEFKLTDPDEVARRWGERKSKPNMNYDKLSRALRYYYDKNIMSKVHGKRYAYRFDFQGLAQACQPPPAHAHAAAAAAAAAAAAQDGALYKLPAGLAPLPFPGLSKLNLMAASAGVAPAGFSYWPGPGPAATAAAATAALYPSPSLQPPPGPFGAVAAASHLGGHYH
Method in brief: as §1

ETV5 = ETV5 (Homo sapiens, UniProt P41161 1-510); conditions: protein: recombinant; tags: N-terminal GST; dsDNA, one strand shown
Chain of ETV5 (P41161 whole entry): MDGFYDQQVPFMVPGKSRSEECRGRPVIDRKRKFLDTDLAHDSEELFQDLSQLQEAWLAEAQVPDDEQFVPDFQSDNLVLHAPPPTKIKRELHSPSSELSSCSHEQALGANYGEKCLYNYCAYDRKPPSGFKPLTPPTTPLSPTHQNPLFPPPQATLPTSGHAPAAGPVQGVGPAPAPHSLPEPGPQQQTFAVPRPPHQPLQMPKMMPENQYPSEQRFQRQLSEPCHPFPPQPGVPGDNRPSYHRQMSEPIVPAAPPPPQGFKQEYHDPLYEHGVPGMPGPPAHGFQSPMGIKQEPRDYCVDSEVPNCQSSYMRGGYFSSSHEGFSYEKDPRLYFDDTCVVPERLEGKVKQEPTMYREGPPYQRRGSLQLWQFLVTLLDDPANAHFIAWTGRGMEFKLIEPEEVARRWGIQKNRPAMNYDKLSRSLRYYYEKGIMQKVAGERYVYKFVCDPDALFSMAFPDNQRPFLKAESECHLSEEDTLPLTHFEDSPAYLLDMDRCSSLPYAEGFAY
Method in brief: as §1

HSF1 = HSF1 (Homo sapiens, UniProt Q00613 1-529); conditions: protein: recombinant; tags: N-terminal GST; chain copies: 3; dsDNA, one strand shown
Chain of HSF1 (Q00613 whole entry): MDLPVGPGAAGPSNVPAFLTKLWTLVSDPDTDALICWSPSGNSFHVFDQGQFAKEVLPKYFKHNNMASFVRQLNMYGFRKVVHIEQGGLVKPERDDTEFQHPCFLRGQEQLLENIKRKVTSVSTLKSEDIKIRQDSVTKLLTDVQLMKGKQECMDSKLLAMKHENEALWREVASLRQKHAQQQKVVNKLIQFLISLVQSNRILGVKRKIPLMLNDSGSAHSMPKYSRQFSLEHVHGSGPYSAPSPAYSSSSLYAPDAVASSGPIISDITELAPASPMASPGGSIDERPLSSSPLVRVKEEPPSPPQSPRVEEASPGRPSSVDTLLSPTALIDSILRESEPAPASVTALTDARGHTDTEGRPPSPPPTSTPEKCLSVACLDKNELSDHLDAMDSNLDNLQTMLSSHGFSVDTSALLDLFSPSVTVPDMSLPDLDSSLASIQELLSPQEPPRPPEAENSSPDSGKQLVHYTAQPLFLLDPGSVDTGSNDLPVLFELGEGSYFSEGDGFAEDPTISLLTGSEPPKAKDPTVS
Method in brief: as §1

SPIC = target: T8, SPIC (Homo sapiens, UniProt Q8N5J4 1-248); conditions: protein: recombinant; tags: N-terminal GST; dsDNA, one strand shown
T8 sequence: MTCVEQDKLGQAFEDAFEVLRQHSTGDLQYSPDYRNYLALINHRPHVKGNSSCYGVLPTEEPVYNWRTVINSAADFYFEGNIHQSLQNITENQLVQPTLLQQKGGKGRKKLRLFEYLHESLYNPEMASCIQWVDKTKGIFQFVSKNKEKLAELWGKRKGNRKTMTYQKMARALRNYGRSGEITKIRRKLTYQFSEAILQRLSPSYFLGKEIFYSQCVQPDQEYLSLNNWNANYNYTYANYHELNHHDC
Method in brief: as §1

ELF4 = ELF4 (Homo sapiens, UniProt Q99607 1-663); conditions: protein: recombinant; tags: N-terminal GST; dsDNA, one strand shown
Chain of ELF4 (Q99607 whole entry): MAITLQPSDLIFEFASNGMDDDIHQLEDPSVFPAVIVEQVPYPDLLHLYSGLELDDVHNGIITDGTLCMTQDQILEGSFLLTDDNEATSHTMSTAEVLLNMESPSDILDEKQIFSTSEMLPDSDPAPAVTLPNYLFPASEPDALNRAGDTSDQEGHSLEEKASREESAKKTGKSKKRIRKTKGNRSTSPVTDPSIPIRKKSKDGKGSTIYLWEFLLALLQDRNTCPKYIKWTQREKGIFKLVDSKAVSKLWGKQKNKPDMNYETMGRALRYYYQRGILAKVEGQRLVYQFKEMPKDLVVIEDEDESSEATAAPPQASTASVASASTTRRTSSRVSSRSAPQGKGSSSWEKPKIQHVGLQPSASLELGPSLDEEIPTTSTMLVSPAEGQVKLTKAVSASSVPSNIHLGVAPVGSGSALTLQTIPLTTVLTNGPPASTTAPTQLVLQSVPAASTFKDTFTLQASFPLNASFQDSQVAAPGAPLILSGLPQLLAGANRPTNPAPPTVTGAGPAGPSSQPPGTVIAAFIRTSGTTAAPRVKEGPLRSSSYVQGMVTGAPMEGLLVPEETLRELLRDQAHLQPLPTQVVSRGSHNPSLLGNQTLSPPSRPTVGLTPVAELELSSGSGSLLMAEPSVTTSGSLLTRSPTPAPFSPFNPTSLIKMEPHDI
Method in brief: as §1

ELK4 = target: T9, ELK4 (Homo sapiens, UniProt P28324-2 1-405); conditions: protein: recombinant; tags: N-terminal GST; dsDNA, one strand shown
T9 sequence: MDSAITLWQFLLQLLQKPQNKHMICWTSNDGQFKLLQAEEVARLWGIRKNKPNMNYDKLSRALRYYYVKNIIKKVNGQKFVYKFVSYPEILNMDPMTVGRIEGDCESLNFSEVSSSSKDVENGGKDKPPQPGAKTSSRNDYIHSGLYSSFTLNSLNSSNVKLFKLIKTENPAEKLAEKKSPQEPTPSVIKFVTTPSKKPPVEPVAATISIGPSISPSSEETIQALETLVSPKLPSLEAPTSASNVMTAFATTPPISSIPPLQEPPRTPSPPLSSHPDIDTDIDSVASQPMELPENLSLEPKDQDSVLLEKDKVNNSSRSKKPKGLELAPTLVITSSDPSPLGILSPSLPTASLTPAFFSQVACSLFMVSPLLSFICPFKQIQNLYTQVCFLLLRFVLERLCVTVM
Method in brief: as §1

ETV2 = target: T10, ETV2 (Homo sapiens, UniProt O00321 1-342); conditions: protein: recombinant; tags: N-terminal GST; dsDNA, one strand shown
T10 sequence: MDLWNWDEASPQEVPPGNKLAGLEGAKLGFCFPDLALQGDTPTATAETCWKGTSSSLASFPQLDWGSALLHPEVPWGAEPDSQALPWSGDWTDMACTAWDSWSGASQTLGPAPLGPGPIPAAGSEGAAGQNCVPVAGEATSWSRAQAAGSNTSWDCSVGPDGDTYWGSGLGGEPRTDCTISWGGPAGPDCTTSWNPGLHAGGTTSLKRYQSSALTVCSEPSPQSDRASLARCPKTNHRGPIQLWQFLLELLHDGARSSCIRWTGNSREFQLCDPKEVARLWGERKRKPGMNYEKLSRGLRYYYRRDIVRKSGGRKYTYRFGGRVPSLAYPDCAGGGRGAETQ
Method in brief: as §1

ELF3 = target: T11, ELF3 (Homo sapiens, UniProt P78545 1-371); conditions: protein: recombinant; tags: N-terminal GST; dsDNA, one strand shown
T11 sequence: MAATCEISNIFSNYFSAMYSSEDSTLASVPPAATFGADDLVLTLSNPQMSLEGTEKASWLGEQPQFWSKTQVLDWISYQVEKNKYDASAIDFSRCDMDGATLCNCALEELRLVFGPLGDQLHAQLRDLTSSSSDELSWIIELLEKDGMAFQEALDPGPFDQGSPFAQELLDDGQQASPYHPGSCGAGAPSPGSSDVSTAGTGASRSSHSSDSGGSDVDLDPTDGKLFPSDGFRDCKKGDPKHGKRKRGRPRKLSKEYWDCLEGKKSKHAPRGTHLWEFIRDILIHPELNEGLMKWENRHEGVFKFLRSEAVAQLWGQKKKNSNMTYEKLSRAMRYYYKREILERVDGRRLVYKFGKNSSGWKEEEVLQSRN
Method in brief: as §1

CRX = CRX (Homo sapiens, UniProt O43186 1-299); conditions: protein: recombinant; tags: N-terminal GST; dsDNA, one strand shown
Chain of CRX (O43186 whole entry): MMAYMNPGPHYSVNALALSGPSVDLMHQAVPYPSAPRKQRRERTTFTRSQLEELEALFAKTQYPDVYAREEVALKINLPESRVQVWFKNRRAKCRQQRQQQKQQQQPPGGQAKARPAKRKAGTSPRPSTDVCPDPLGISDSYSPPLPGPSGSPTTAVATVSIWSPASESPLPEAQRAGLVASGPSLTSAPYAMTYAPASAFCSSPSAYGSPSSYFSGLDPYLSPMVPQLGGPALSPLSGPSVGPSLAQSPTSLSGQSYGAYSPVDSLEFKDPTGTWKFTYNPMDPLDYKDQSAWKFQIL
Method in brief: as §1

ETV1 = ETV1 (Homo sapiens, UniProt P50549 1-477); conditions: protein: recombinant; tags: N-terminal GST; dsDNA, one strand shown
Chain of ETV1 (P50549 whole entry): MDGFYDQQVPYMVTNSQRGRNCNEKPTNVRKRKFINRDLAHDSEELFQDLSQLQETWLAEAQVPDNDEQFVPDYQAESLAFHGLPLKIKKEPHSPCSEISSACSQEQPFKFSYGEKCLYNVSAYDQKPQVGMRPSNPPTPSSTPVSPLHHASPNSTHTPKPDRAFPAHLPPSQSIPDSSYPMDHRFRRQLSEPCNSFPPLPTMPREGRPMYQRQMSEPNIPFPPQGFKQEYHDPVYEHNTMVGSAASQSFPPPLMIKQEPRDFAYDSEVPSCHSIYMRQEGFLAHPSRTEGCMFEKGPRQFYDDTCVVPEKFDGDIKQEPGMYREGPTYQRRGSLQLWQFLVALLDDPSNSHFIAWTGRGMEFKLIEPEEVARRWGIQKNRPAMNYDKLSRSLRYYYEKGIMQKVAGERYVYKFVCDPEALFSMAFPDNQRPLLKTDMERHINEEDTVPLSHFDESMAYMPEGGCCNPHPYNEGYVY
Method in brief: as §1

## CTAGTT
FLI1
  binding signal: 1.37 fold enrichment (6-mer frequency, TF over GST control)
ELK1
  binding signal: 1.4 fold enrichment (6-mer frequency, TF over GST control)
GABPA
  binding signal: 1.42 fold enrichment (6-mer frequency, TF over GST control)
ERG
  binding signal: 1.3 fold enrichment (6-mer frequency, TF over GST control)
ELF1
  binding signal: 1.31 fold enrichment (6-mer frequency, TF over GST control)
EHF
  binding signal: 1.23 fold enrichment (6-mer frequency, TF over GST control)
SPI1
  binding signal: 1.34 fold enrichment (6-mer frequency, TF over GST control)
SPIB
  binding signal: 1.48 fold enrichment (6-mer frequency, TF over GST control)
ELK3
  binding signal: 1.21 fold enrichment (6-mer frequency, TF over GST control)
FEV
  binding signal: 1.23 fold enrichment (6-mer frequency, TF over GST control)
ETV5
  binding signal: 1.31 fold enrichment (6-mer frequency, TF over GST control)
HSF1
  binding signal: 1.51 fold enrichment (6-mer frequency, TF over GST control)
SPIC
  binding signal: 1.47 fold enrichment (6-mer frequency, TF over GST control)
ELF4
  binding signal: 1.35 fold enrichment (6-mer frequency, TF over GST control)
ELK4
  binding signal: 1.54 fold enrichment (6-mer frequency, TF over GST control)
ETV2
  binding signal: 1.32 fold enrichment (6-mer frequency, TF over GST control)
ELF3
  binding signal: 1.38 fold enrichment (6-mer frequency, TF over GST control)
CRX
  binding signal: 1.16 fold enrichment (6-mer frequency, TF over GST control)
ETV1
  binding signal: 1.35 fold enrichment (6-mer frequency, TF over GST control)

— publication PMC7862700, “An all-to-all approach to the identification of sequence-specific readers for epigenetic DNA modifications on cytosine”
